Anthrax LF inh2: inhibitors of Bacillus anthracis lethal factor protease; P15917; inhibition, % at 10 µM; 0.12% of 360,000 active; multiplex microsphere protease cleavage assay, LF; further: plate controls were buffer without enzyme for full effect and enzyme alone for no effect
SSB-PriA inh: inhibitors of Klebsiella pneumoniae PriA binding to SSB C-terminal tail; AlphaScreen SSBct-PriA binding, biotinylated peptide; 0.6% of 430,000 active; inhibition, % at 33 µM; in the data active means inhibition mostly above about 37%, no sharp cut-off; inactive means mostly below about 20%;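 further: plate controls were negative control peptide for no effect and reference peptide for full effect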
Autofluor counter: flagged as autofluorescent in microsphere protease counterscreen. 3.1% of 360,000 active. fluorescence intensity (no concentration beside the values). AID 624483. compound autofluorescence counterscreen, microsphere flow cytometry; active compounds read high; in the data active means fluorescence intensity above about 16000; inconclusive means no clear call, values can overlap the other calls
BoNT A protease: BoNT A light chain protease inhibition. multiplex microsphere protease substrate cleavage, flow cytometry. 0.17% of 360,000 active. AID 588499. inhibition, % at 10 µM; further: plate controls were buffer without enzyme for full effect and enzyme alone for no effect
MazEF act: activators of E. coli MazEF toxin-antitoxin RNase; P0AE70; FAM/BHQ RNA-DNA oligo cleavage fluorescence, 5 h; activation, % at 20 µM; 0.32% of 350,000 active; AID 504720; in the data active means activation above about 50%
Target sequence (P0AE70 whole entry, looked up): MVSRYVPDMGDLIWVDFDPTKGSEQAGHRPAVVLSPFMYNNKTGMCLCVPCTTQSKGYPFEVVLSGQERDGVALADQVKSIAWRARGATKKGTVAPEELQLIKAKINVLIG
BoNT F protease: blocks Botulinum neurotoxin F light chain protease | Multiplex microsphere protease cleavage assay, flow cytometry | 0.22% of 360,000 active | inhibition, % at 10 µM; in the data active means inhibition above about 35%, passing the limit was not always enough; inconclusive means no clear call, values can overlap the other calls; further: plate controls were buffer without enzyme for full effect and enzyme alone for no effect
Active calls of the source: *; i = inactive; ? = inconclusive; · = no result given; ! = not confirmed by another sample. Most compounds without a hit are left out; they make up all but 3.3% or so of the library. Unless noted, no stated cut-off is given here; in the data, active means inhibition above about 30%; inconclusive means no clear call, values can overlap the other calls; inactive means below that.

SMILES	Anthrax LF inh2	SSB-PriA inh	Autofluor counter	BoNT A protease	MazEF act	BoNT F protease
O=[N+]([O-])c1ccc(S(=O)(=O)N2CCC3(CC2)OCCN3S(=O)(=O)c2ccccc2)cc1	·	5	·	·	·	·
Cc1cc(C(=O)NC[C@H](O)c2cn(C)c3ccccc23)c(C)o1	·	-10	·	·	·	·
O=C(Cc1cc(=O)[nH]c(SCc2ccc(F)cc2)n1)Nc1cccc(F)c1	·	-7	·	·	·	·
COc1cccc2c1C(=O)c1c(O)c3c(c(O)c1C2=O)C[C@@](O)(C(=O)CO)C[C@@H]3O[C@H]1C[C@H](N)[C@@H](O)[C@H](C)O1	-108	46*	2915	1	i	-121
O=C(CSc1nnnn1-c1ccccc1)NCc1cccs1	1	-15	16730*	0	-4	-2
Cc1nnc(SCC(=O)Nc2ccc(S(N)(=O)=O)cc2)s1	·	1	·	·	·	·
CCNC(=O)CSc1nnc(-c2cccc(S(=O)(=O)N(CC)CC)c2)n1CCc1ccccc1	-2	1	20492*	0	-2	0
COC(=O)C1CC(Oc2ccccc2F)CN1C(=O)CCS(=O)(=O)c1ccccc1 (configuration not stated)	·	-3	·	·	·	·
CCOC(=O)C1CCN(c2c(C#N)cnc3cc(OC)ccc23)CC1	·	-13	·	·	·	·
Nn1c(SCc2nc3ccccc3[nH]2)nnc1-c1cccnc1	-2	-4	22326*	0	1	0
CCOC(=O)N1CCC(NC(=O)C2CN(S(C)(=O)=O)C2)CC1	·	-4	·	·	·	·
Cc1nn(CC(=O)Nc2ccc(OC(F)(F)F)cc2)c(=O)c2c1cnn2C(C)(C)C	·	-9	·	·	·	·
CN(C(=O)c1ccccc1NC(=O)C(F)(F)F)c1ccccc1	-6	-10	19216*	10	8	10
COCCn1c(-c2ccc(OC)cc2)nc2oc3cc(OC)ccc3c(=O)c2c1=O	-3	-7	20954*	-3	6	-5
COc1cccc(CNc2ccc(Br)cn2)c1O	-1	-1	24305*	?	-14	-6
COCCCN(C(C)=O)c1nc(-c2ccccc2)cs1	-2	-22	21845*	?	3	0
Cc1c(NC(=O)c2cc(-n3cnnc3)ccc2Cl)cccc1-c1nc2ccccc2s1	-2	-3	22973*	-1	49	-3
Cc1ccc(S(=O)(=O)NC(=O)Nc2ccc(N(C)C)cc2)cc1	-3	83*	3498	2	9	-31
CC(C)(C)NC(=O)C1CCN(c2ccc(S(=O)(=O)N3CCOCC3)cc2Cl)CC1	0	2	3282	0	1	-4
COc1ccccc1N1CCN(S(=O)(=O)c2ccc3c4c(cccc24)C(=O)N3)CC1	8	35*!	10158	1	3	-15
COc1ccc(CN2CN=C(Nc3nc4ccccc4s3)NC2)cc1	-2	-8	23311*	-4	62*	-5
CCS(=O)(=O)NCCn1nc(-c2ccsc2)cc1C1CC1	·	-2	·	·	·	·
Cc1nc(C(=O)NCCN2Cc3cc(Cl)ccc3OCC2=O)cs1	·	-11	·	·	·	·
Cc1cccc2cc(CN(CC3CCCO3)C(=O)NC3CCCCC3)c(=O)[nH]c12 (configuration not stated)	-5	1	5393	0	0	-10
CC1CCN(C2=C(NS(=O)(=O)c3ccc(Cl)cc3)C(=O)c3ccccc3C2=O)CC1	0	-12	2693	0	-3	-3
SMILES	Anthrax LF inh2	SSB-PriA inh	Autofluor counter	BoNT A protease	MazEF act	BoNT F protease
C/C(Cc1ccccc1)=N\NC(=O)CNC(=O)c1ccc(Cl)cc1Cl	?	·	3625	6	7	36*
O=C(Nc1ccn(Cc2ccccc2F)n1)c1ccc(COc2cc(Cl)ccc2Cl)o1	-7	10	11595	-1	-9	-17
Cc1cccc2cc(C(c3nnnn3Cc3ccccc3)N3CCN(c4ccccc4)CC3)c(=O)[nH]c12 (configuration not stated)	-3	-11	18218*	-4	-11	-8
CC1CCc2c(sc(NC(=O)C3=COCCO3)c2C#N)C1 (configuration not stated)	·	7	·	·	·	·
Cc1noc(C2CN(Cc3ccccc3OC(F)(F)F)C2)n1	·	7	·	·	·	·
COc1cccc(N(C(=O)Cn2nnc(-c3ccc(C)cc3)n2)C(C(=O)NC(C)(C)C)c2c[nH]c3ccccc23)c1 (configuration not stated)	-8	20	23333*	-2	-3	-9
O=C(CSc1nc2ccccc2s1)c1cc2ccccc2o1	-2	-25	23696*	1	26	-1
Cc1noc(C)c1CSc1ccccc1C(=O)N1CCN(c2ccccc2)CC1	4	17	3223	2	-2	13
CC(C)OP(=O)(c1ccc(N(C)C)cc1)C(O)c1ccncc1 (configuration not stated)	1	1	24190*	-2	-1	-4
O=C(c1ccc2c(=O)n(Cc3ccc(Cl)cc3)c(=S)[nH]c2c1)N1CCCC1	1	13	4933	-4	1	-6
COc1cc(OC)c(OC)cc1CCC(C)NCCC(c1ccccc1)c1ccccc1 (configuration not stated)	-6	42*	3232	-1	32	-15
Cc1ccc(NC(=O)c2cn[nH]n2)cc1F	·	-3	·	·	·	·
CO[C@@]1(CNS(=O)(=O)Cc2cccc(Cl)c2)CCSC1	·	-28	·	·	·	·
COc1ccccc1-n1cnnc1CN1CCN(CC(=O)Nc2ccccc2Cl)CC1	·	6	·	·	·	·
NC(=O)c1snnc1-c1ccccc1	·	-2	·	·	4	·
Brc1nc(-c2ccccn2)n[nH]1	·	142*	·	·	·	·
Cc1ccn(-c2ccc(Nc3ccc(NC(=O)c4c(F)cccc4Cl)cc3)nn2)n1	·	39*	·	·	·	·
CS(=O)(=O)N1CCC(CNC(=O)NCc2ccc(F)cc2)CC1	·	-2	·	·	·	·
O=[N+]([O-])c1cc2cccnc2c2ncccc12	·	48*	·	·	-1	·
